Source: the supplement of paper PMC9925115
Several values for one entry are separate records, joined by “and”; a condition that tells them apart may be missing. Equal entries are not always repeated. ± gives the uncertainty stated by the source.

tested on: FLX1; test: cell viability z-score within plate (CellTiter-Glo), mean of 3 biological replicates; higher = higher viability relative to plate (less growth inhibition); conditions: 2 µM; time (hr): 120
Experimental: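 FLX1 fibrolamellar carcinoma cells (DNAJB1-PRKACA fusion), 600 cells/well in 384-well plates, treated with a Selleck kinase inhibitor library (L1200) at 2 uM for 5 days (120 hr); viability by CellTiter-Glo. A z-score was computed within each plate and averaged over three biological replicates.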

Row | Structure (SMILES) | cell viability z-score within plate
1 | COc1cc2ncnc(Nc3ccc(F)c(Cl)c3)c2cc1NC(=O)/C=C/CN1CCCCC1 | 0.26 ± 0.81
2 | Cc1nc(N)sc1-c1ccnc(Nc2ccc(N3CCOCC3)cc2)n1 | 0.352 ± 0.28
3 | C=CC(=O)Nc1ccc2ncnc(Nc3cccc(Br)c3)c2c1 | -1.55 ± 0.85
4 | Cc1cc(CS(=O)(=O)c2ccccc2)cc(OCc2ccc(CN3CCC[C@@H]3CO)cc2)c1 | 0.378 ± 0.24
5 | C=CC(=O)Nc1cccc(Nc2nc(Nc3ccc(N4CCN(C(C)=O)CC4)cc3OC)ncc2C(F)(F)F)c1 [Rociletinib (CO-1686, AVL-301)] | -0.855 ± 0.71
6 | Cc1cc(N2CCOCC2)cc2[nH]c(-c3c(NC[C@@H](O)c4cccc(Cl)c4)cc[nH]c3=O)nc12 | -0.387 ± 0.41
7 | CO[C@H]1C[C@@H]2CC[C@@H](C)[C@@](O)(O2)C(=O)C(=O)N2CCCC[C@H]2C(=O)O[C@H]([C@H](C)C[C@@H]2CC[C@@H](OCCO)[C@H](OC)C2)CC(=O)[C@H](C)/C=C(\C)[C@@H](O)[C@@H](OC)C(=O)[C@H](C)C[C@H](C)/C=C/C=C/C=C/1C [Everolimus (RAD001)] | -0.497 ± 1.1

tested on: FLX1 + dox-induced PRKAR1A G325D; test: difference in log2 fold change of viability vs plate median (dox-induced PRKAR1A G325D minus uninduced); higher = compound less effective when PKA is inhibited; conditions: concentration: not stated (2 or 5 uM); 5 days
Experimental: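 For each plate a log2 fold change vs the plate median was derived, and the values without dox were subtracted from those with dox, averaged over three biological replicates.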

Row | Structure (SMILES) | difference in log2 fold change of viability
8 | Cc1nc(Nc2cnn(C3CCNCC3)c2)nc2c1N(C)C(=O)c1cc3ccccc3cc1N2C | -0.568
9 | N#C/C(=C\c1ccc(O)c(O)c1)C(=O)NCc1ccccc1 [AG-490 (Tyrphostin B42)] | -0.0065
10 | Cc1cc(Nc2cc(N3CCN(C)CC3)nc(Sc3ccc(NC(=O)C4CC4)cc3)n2)n[nH]1 [Tozasertib (VX-680, MK-0457)] | -0.00164
11 | Cc1ccc(F)c(NC(=O)Nc2ccc(-c3cccc4[nH]nc(N)c34)cc2)c1 [Linifanib (ABT-869)] | 0.386
12 | CC(C)CC(=O)Nc1n[nH]c2c1CN(C(=O)C1CCN(C)CC1)C2(C)C | 0.243
13 | O=C1NC(=O)[C@@H](c2cn3c4c(cccc24)CCC3)[C@@H]1c1c[nH]c2ccccc12 [Tivantinib (ARQ 197)] | 0.768
14 | CNC(=O)c1ccccc1Sc1ccc2c(/C=C/c3ccccn3)n[nH]c2c1 [Axitinib] | -0.125
15 | COC(=O)c1ccc2c(c1)NC(=O)/C2=C(\Nc1ccc(N(C)C(=O)CN2CCN(C)CC2)cc1)c1ccccc1 [Nintedanib (BIBF 1120)] | -4.27
16 | COc1cc(F)c(F)c(Nc2ccc(I)cc2F)c1NS(=O)(=O)C1(C[C@H](O)CO)CC1 [Refametinib (RDEA119, Bay 86-9766)] | 0.183
17 | O=C(NOCC(O)CO)c1cc(Br)c(F)c(F)c1Nc1ccc(I)cc1F (stereo not given) | -1.06
18 | COc1cc2ncnc(Nc3ccc(F)c(Cl)c3)c2cc1NC(=O)/C=C/CN1CCCCC1 | -0.0217
19 | Clc1ccc(Nc2nnc(Cc3ccncc3)c3ccccc23)cc1 [Vatalanib (PTK787) 2HCl] | 0.168
20 | Cc1cc(O)c2c(c1)C(=O)c1cccc(O)c1C2=O [Chrysophanic Acid] | 0.0332
21 | Cc1ccc(NC(=O)c2cccc(C(C)(C)C#N)c2)cc1Nc1ccc2ncn(C)c(=O)c2c1 | 0.173
22 | Oc1cc(O)cc(/C=C/c2ccc(O)c(O)c2)c1 [Piceatannol] | -0.236
23 | Cc1nc(N)sc1-c1ccnc(Nc2ccc(N3CCOCC3)cc2)n1 | 0.455
24 | Cc1cc(Nc2nc(N[C@@H](C)c3ncc(F)cn3)ncc2Cl)[nH]n1 | -1.58
25 | O=C1c2ccc(Nc3ccc(F)cc3F)cc2CCc2ccc(OC[C@H](O)CO)cc21 [Skepinone-L] | 0.71
26 | Cc1cc(C(=O)NOCCO)c(Nc2ccc(I)cc2F)n(C)c1=O | -0.818

Row | Structure (SMILES) | difference in log2 fold change of viability
27 | Cn1sc(=O)n(Cc2ccccc2)c1=O | 0.221
28 | NC1(Cc2ccc(Cl)cc2)CCN(c2ncnc3[nH]ccc23)CC1 | 0.655
29 | Cc1ccc(C(=O)Nc2cccc(C(F)(F)F)c2)cc1Nc1nc(-c2cccnc2)nc2c1cnn2C | 0.868
30 | Cn1cc(-c2ccc3ncc(Cc4ccc5ncccc5c4)n3n2)cn1 | -0.0241
31 | CC(C)(C)c1cc(/C=C(\C#N)C(N)=S)cc(C(C)(C)C)c1O [Tyrphostin AG 879] | 0.264
32 | C=CC(=O)Nc1ccc2ncnc(Nc3cccc(Br)c3)c2c1 | -0.936
33 | Cc1cc(CS(=O)(=O)c2ccccc2)cc(OCc2ccc(CN3CCC[C@@H]3CO)cc2)c1 | 0.461
34 | Cc1cnc(-c2cnc(NCCNc3ccc(C#N)cn3)nc2-c2ccc(Cl)cc2Cl)[nH]1 | -0.0854 and -0.119
35 | C=CC(=O)Nc1cccc(Nc2nc(Nc3ccc(N4CCN(C(C)=O)CC4)cc3OC)ncc2C(F)(F)F)c1 [Rociletinib (CO-1686, AVL-301)] | -0.172
36 | CCCNC(=O)Nc1ccc(Oc2ncnc3cc(OC)c(OC)cc23)cc1Cl | -0.22
37 | C[C@@H](Oc1cc(-c2cnn(C3CCNCC3)c2)cnc1N)c1c(Cl)ccc(F)c1Cl | -0.703
38 | Cc1cc(N2CCOCC2)cc2[nH]c(-c3c(NC[C@@H](O)c4cccc(Cl)c4)cc[nH]c3=O)nc12 | -1.17
39 | COC(=O)Nc1ccc(-c2nc(N3CCOCC3)c3cnn(C4CCN(C(=O)OC)CC4)c3n2)cc1 | 0.71
40 | CO[C@H]1C[C@@H]2CC[C@@H](C)[C@@](O)(O2)C(=O)C(=O)N2CCCC[C@H]2C(=O)O[C@H]([C@H](C)C[C@@H]2CC[C@@H](OCCO)[C@H](OC)C2)CC(=O)[C@H](C)/C=C(\C)[C@@H](O)[C@@H](OC)C(=O)[C@H](C)C[C@H](C)/C=C/C=C/C=C/1C [Everolimus (RAD001)] | -1.32
41 | Cc1nc(Nc2n[nH]c3c2CN(C(=O)N[C@H](CN(C)C)c2ccccc2)C3(C)C)c2sccc2n1 | 0.871
42 | COc1ccc(-c2ccc3c(N4CCOCC4)nc(N4C[C@@H](C)O[C@@H](C)C4)nc3n2)cc1CO | 0.463
43 | COc1cc(Nc2ncc(F)c(Nc3ccc4c(n3)NC(=O)C(C)(C)O4)n2)cc(OC)c1OC [R406 (free base)] | -0.334
44 | COc1ccc(-c2nc(N3CCOCC3)c3sc(CN(C)c4ncc(C(=O)NO)cn4)cc3n2)cn1 | 0.159
45 | Cc1cc(C(C)Nc2ccccc2)c2nc(N3CCOCC3)cc(=O)n2c1 (stereo not given) | 0.222
